From PubChem BioAssay
The list is not random: actives were taken first. Their share in the collection is about 9.9%.
KB-3-1 tox: qHTS assay for MDR1-selective chemotherapeutics: Primary screen using the parental adenocarcinoma cell KB-3-1; Potency, µM (doses to about 46.1 µM), hits mostly cytotoxic; KB-3-1 viability, CellTiter-Glo ATP luminescence, 72 h; AID 1347075, 2019; 400,000 tested, 1.4% active; note: potency is the fitted concentration of half-maximal effect; % is set by controls: 0 for no effect and ±100 for the full control effect; nearly all actives have a fitted effect of over 60% in size
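Cytotoxicity measured as CellTiter-Glo luminescence after 72 h at 37 C. Compound titrations were pinned onto drug-naive KB-3-1 parental adenocarcinoma cells grown in DMEM with 10% FBS, and normalized data fitted to concentration-response curves.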
SW480 rerep: A quantitative high throughput screen for small molecules that induce DNA re-replication in SW480 colon adenocarcinoma cells; SW480 DNA re-replication, Hoechst DNA content imaging, 48 h; Potency, µM (highest dose often 46.1 µM), for inactives: top-dose re-replication activation, most hits filed as activators; 340,000 tested, 1.8% active; AID 624297, 2012; note: potency is the fitted concentration of half-maximal effect; % of control where 0% means no effect; nearly all actives have a fitted effect of over 55% in size
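250 cells/well; 23 nL cpd via pin tool; 48 hr, 37 C, 5% CO2; Hoechst 40 min; imager read of total nuclear intensity, ex 405/em 500-530 nm.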
KB-V1 cytotox: qHTS assay for MDR1-selective chemotherapeutics: Primary screen using the drug-selected MDR subline cells KB-V1; Potency, µM (doses to about 46.1 µM), actives largely listed as cytotoxic; KB-V1 MDR cells viability, CellTiter-Glo, 72 h; 400,000 tested, 3.4% active; note: potency is the fitted concentration of half-maximal effect; % is set by controls: 0 for no effect and ±100 for the full control effect; nearly all actives have a fitted effect of over 60% in size
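qHTS viability screen in drug-selected KB-V1 MDR cells: 72 h compound treatment at 37 degrees C, ATP luminescence end point.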
IL-1B inflam inh: qHTS for Inhibitors of Inflammasome Signaling: IL-1-beta AlphaLISA Primary Screen | THP-1 LPS/ATP IL-1B secretion, AlphaLISA, 16 h; hits give low values | 360,000 tested, 4.7% active | activity change, % at 57.5 µM; in the data active = activity change below about -50%; inconclusive = mostly about -30% to -49%; note: % is set by controls: 0 for no effect and ±100 for the full control effect
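Secreted IL-1B measured by AlphaLISA bead assay after 16 h compound exposure of THP-1 cells; compounds (final up to 57.5 uM) added 1 h before LPS (250 ng/mL) and ATP (1.25 mM) stimulation; lower signal means less secretion.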
MCF10A rerep: A quantitative high throughput screen for small molecules that induce DNA re-replication in MCF 10a normal breast cells | MCF 10A DNA re-replication, Hoechst nuclear intensity, 48 h | Potency, µM (series often up to 46.1 µM), for inactives: at the top dose activity, positive = re-replication, actives largely listed as activators | 350,000 tested, 2.9% active; note: potency is the fitted concentration of half-maximal effect; % of control where 0% means no effect; nearly all actives have a fitted effect of over 50% in size
Active calls of the source: *; i = inactive; ? = inconclusive; . = no result given; ! = not active in a repeat; [ ] = remark or other dose. Unless noted, calls come from the whole dose curve; as a rule, active = well fitted curve in the direction sought with a large enough effect; inconclusive = small, poorly fitted or top-dose-only effect, or another doubt; inactive = no such curve, though single readings can be large; an effect the other way counts as inactive or inconclusive.

SMILES	KB-3-1 tox	SW480 rerep	KB-V1 cytotox	IL-1B inflam inh	MCF10A rerep
CC(=O)N1CCN(c2ccc(NC(=O)c3ccc([N+](=O)[O-])cc3)cc2)CC1	i	2.5%	i	-3.3	2.7%
COc1ccc(-c2cc(C(F)F)n3ncc(C(=O)N4CCN5CCCC5C4)c3n2)cc1 (stereo not drawn)	i	17.2%	i	-64.7*	8.0%
CC1(C2CC2)NC(=O)N(CC(=O)NCc2ccc(Cl)cc2Cl)C1=O (stereo not drawn)	i	8.8%	i	7.1	22.9%
O=C(CNC(=S)N(CCCN1CCOCC1)Cc1cccs1)NCc1ccccc1	i	3.6%	i	-20.7	3.3%
Cc1ncsc1CCC(=O)N1CCCC(C(=O)c2ccc3c(c2)OCO3)C1 (stereo not drawn)	i	6.1%	i	-11.3	9.5%
CCN(CC)C(=O)CSc1nc(-c2cccs2)cc(-c2cccs2)c1C#N	i	0.3%	18.4µM*	-26.8	?
C[C@H](CO)N1C[C@H](C)[C@@H](CN(C)C(=O)Nc2ccc3c(c2)OCO3)Oc2ccc(NC(=O)Cn3cnnn3)cc2C1=O	i	3.9%[9.22 µM]	i	-1.5	-43.5%
Cc1ccc(C)c(CC(=O)N2CCCC(c3cc(C(=O)NCc4ccccc4)no3)C2)c1 (stereo not drawn)	i	.	i	-15.9	.
CN(C)c1ccc(C(O)Cc2nc3ccccc3n2C)cc1 (stereo not drawn)	i	-2.1%	i	-54.3*	7.8%
COc1cc(/C=N/Nc2nc3ccccc3[nH]2)ccc1O	i	0.7%	18.4µM*	-104.7*	10.0%
COC(=O)/C=C/c1ccc(OC(=O)OC)c(OC(=O)OC)c1	i	-0.3%	i	14.8	8.6%
CCN(CC)S(=O)(=O)c1ccc(NC(=O)c2ccc(Sc3nncn3C)c([N+](=O)[O-])c2)cc1	i	0.7%	i	-90.9*	1.9%
O=C(Cc1ccccc1)NCc1ccc(-n2cccc2)cc1	?	6.51µM*	i	26.1	10.3µM*
c1ccc(CNc2cncnc2)cc1	i	1.0%	i	32.3	0.5%
O=C(CN1C(=O)/C(=C/c2ccccc2Cl)SC1=S)NC1C=CS(=O)(=O)C1 (stereo not drawn)	i	-31.1%	?	-79.2*	23.3%
COC(=O)c1cc(C)[nH]c2c(C)cc3nc4ccccc4c3c12	i	?	?	-97.7*	20.6µM*
COC(=O)COc1cccc(NC(=O)c2ccccc2)c1	i	-2.1%	i	-8.5	4.1%
COc1ccc(CN(C)C(=O)CSc2nnc(C3CC3)n2C2CC2)cc1	i	16.6%	i	-1.6	1.0%
CC1=C(C(=O)NCc2ccccc2C)C2(CCCCC2)OC1=O	i	.	i	.	.
Cc1ccc(NCc2cccc(B(O)O)c2)cc1	i	?	i	-94.8*	-6.3%
CC(=O)N1N=C(c2ccc(Br)cc2)CC1c1ccc(Br)cc1 (stereo not drawn)	i	.	i	30.4	.
Cc1ccc(S(=O)(=O)N2C[C@H]3N(C(=O)OC(C)C)N(C(=O)OC(C)C)C[C@H](OC(=O)Nc4c(C)noc4C)[C@@]3(O)C2)cc1	i	.	i	-50.7*	.
COc1ccc(Cl)cc1Nc1cc(C)nc2nc(-c3ccccc3C)nn12	i	.	i	.	.
Cc1cc(C)nc(N2CCC(C(=O)Nc3ccc4c(c3)OCO4)CC2)n1	i	-21.4%	?	74.2	7.8%
O=C(Nc1ccccc1C(=O)NC1CC1)c1ccc([N+](=O)[O-])o1	i	6.51µM*	?	-93.3*	16.4µM*
SMILES	KB-3-1 tox	SW480 rerep	KB-V1 cytotox	IL-1B inflam inh	MCF10A rerep
COc1cccc(C(=O)Nc2ccc(F)cc2F)c1	i	-9.9%	i	-11.9	3.8%
COCC(C)NC(=O)CCSc1nc(-c2ccc(OC)cc2)cc(C(F)(F)F)n1 (stereo not drawn)	i	0.0%	?	-57.4*	12.0%
CO[C@H]1CC[C@@]2(C)[C@@H](CC[C@@H]3[C@@H]2CC[C@@]2(C)[C@H]3C[C@H](C(=O)N[C@@H](CCCN=C(N)N)C(=O)NCC(=O)N[C@@H](CC(=O)O)C(N)=O)O[C@]23CCCO3)C1	i	12.8%[9.22 µM]	i	-3.8	-25.3%
Cc1nc(N2CCC(C)CC2)c2c(C)c(C(=O)Nc3cccc(C(F)(F)F)c3)sc2n1	i	?	i	0.0	20.6µM*
Cc1c2cnn(CC(=O)NCCCN3CC(C)CC(C)C3)c(=O)c2c(C)n1Cc1ccccc1Cl (stereo not drawn)	i	19.7%	i	-58.2*	2.3%
Cc1noc(C)c1NC(=O)N(C)C[C@H]1Oc2ccc(NC(=O)Nc3ccc(C(F)(F)F)cc3)cc2C(=O)N([C@H](C)CO)C[C@@H]1C	i	-5.4%	i	-4.5	-10.0%
Cc1cc(C(=O)Cn2ncc(Cl)c(Cl)c2=O)c(C)n1CC(F)(F)F	?	5.8µM*	?	-99.0*	2.59µM*
O=C(Nc1cnccn1)Nc1cccc(Cl)c1Cl	?	4.2%	11.6µM*	0.7	?
Cc1cc(/C=C2/NC(=O)N(c3ccccc3)C2=O)c(C)n1-c1cccnc1	i	23.8%	?	-82.5*	-7.2%
CC(NC(=O)CCn1ccc2cc(S(=O)(=O)N3CCCC3)ccc21)c1ccccc1 (stereo not drawn)	i	-5.7%	?	-15.6	-2.5%
O=C1/C(=N\S(=O)(=O)c2cccs2)C([n+]2ccc(CCCc3ccccc3)cc2)=C([O-])c2ccccc21	i	?	?	49.5	11.0%
COc1cc(Cl)c(NS(=O)(=O)c2ccc(-c3ccc(=O)[nH]n3)o2)c(OC)c1	i	2.8%	?	-9.9	-2.8%
S=C(Nc1ccc(Br)cc1)N1CCn2cccc2C1c1cccnc1 (stereo not drawn)	i	-9.0%	i	-64.9*	-4.3%
COc1ccc2ncccc2c1Cc1c(OC)ccc2ncccc12	i	?	?	-75.0*	?
CC1=C(C(=O)Nc2ccc(Cl)cc2)C(C(C)C)n2nc(SCc3ccc(Cl)cc3)nc2N1 (stereo not drawn)	i	.	i	.	.
C/C=C1\NC(=O)[C@H](C)NC(=O)[C@@H](NC(=O)[C@@H](Cc2ccc(O)cc2)NC(=O)[C@@H](NC(=O)/C(C)=C/C)C(C)C)[C@@H](C)OC(=O)[C@H](CCCCc2ccc(O)cc2)NC(=O)[C@@H](CCC(=O)O)NC1=O	i	-41.2%	i	23.4	4.8%
Cc1ccc(-c2nc(CNC(=O)Nc3ccccc3)c(C)o2)cc1	i	.	i	.	.
Cc1ccc(/C=C(\C#N)C(=O)N2CCCC2)c(C)c1	i	-1.5%	i	-86.5*	8.3%
C#CCOCCOCCOCCNc1nc(N2CCN(C(=O)CCCCCCCCCCNC(=O)[C@H](CCCCN)n3cc(CCO)nn3)CC2)nc(N2CCN(C(=O)CCCCCCCCCCNC(=O)[C@@H]([C@H](C)O)n3cc(C)nn3)CC2)n1	i	-15.4%[9.22 µM]	?	-70.8*	-2.7%
O=C(C1CCCN(S(=O)(=O)c2cccc3nonc23)C1)N1CCN(c2ccccc2Cl)CC1 (stereo not drawn)	?	?	i	-50.5*	?
CCOC(=O)c1ccc(N2C(=O)c3n[nH]c(C)c3C2c2ccc(OC)c(OC)c2)cc1 (stereo not drawn)	i	-6.3%	?	-26.1	-0.9%
Cc1ccc(-c2ccc(C(=O)O)c(C)n2)cc1	i	2.31µM*	i	4.2	-46.5%
CNc1cc(CSc2ccc(Cl)cc2)nc(C)n1	i	5.17µM*	i	13.3	-16.9%
COc1ccc(C(=O)N2C=Cc3ccccc3C2C#N)cc1 (stereo not drawn)	i	.	i	8.5	.
